# Measurements: PubChem BioAssay (Tox21)
# Inconclusive results are not listed. Entries that show only a call come without a potency. Activity calls are given as the source filed them. Calls follow the shape of the dose curve; as a rule, active = well fitted cell-killing curve with a large enough effect in the repeat runs; inconclusive = weak or mixed curves, or effect the other way; inactive = flat fitted curve, though single readings scatter.
# Assay: qHTS assay to identify small molecule antagonists of the androgen receptor (AR) signaling pathway using the MDA cell line - cell viability counter screen (AID 743041; also: nearly all actives have a fitted effect of over 45% in size)
# Details: MDA-kb2 viability, CellTiter-Fluor, 16 h, cells co-treated with R1881 androgen agonist; series mostly up to 70.3 µM
# Text: National Center for Advancing Translational Sciences [NCATS]
# NIH Chemical Genomics Center [NCGC]
# U.S. Environmental Protection Agency [EPA]
# National Institutes of Environmental Health Sciences [NIEHS]
# National Toxicology Program [NTP]
# U.S. Food and Drug Administration [FDA]
# Androgen receptor (AR), a nuclear hormone receptor, plays a critical role in AR-dependent prostate cancer and other androgen related diseases. Endocrine disrupting chemicals (EDCs) and their interactions with steroid hormone receptors like AR may cause disruption of normal endocrine function as well as interfere with metabolic homeostasis, reproduction, developmental and behavioral functions. To identify the compounds that inhibit AR signaling, MDA-kb2 AR-luc cell line (from ATCC, deposited by Wilson et al.) was used to screen the Tox21 10K compound library. MDA-kb2 AR-luc cell line is human breast carcinoma cell line that was stably transfected with a luciferase reporter gene under control of the MMTV promoter containing response elements for both androgen receptor (AR) and glucocorticoid receptor (GR). The cytotoxicity of the Tox21 compound library against the MDA-kb2 AR-luc cell line was tested in parallel by measuring the cell viability using CellTiter-Fluor assay (Promega, Madison, WI) in the same wells.
# Tox21 Assay Protocol Summary:
# MDA-kb2 AR-luc cells were dispensed at 3,000 cells/4 uL/well of culture medium into white wall/solid-bottom 1536-well plates using a Multidrop Combi (ThermoFisher Scientific, Waltham, MA) dispenser. After the assay plates were incubated at a 37C and 0% CO2 for 5 hr, 23 nL of compounds dissolved in DMSO, positive controls or DMSO only was transferred to the assay plate by a Pintool station (Kalypsys, San Diego, CA), followed by addition of 1 uL of agonist (R1881) in culture medium using a Bioraptr Flying Reagent Dispenser (FRD) workstation (Beckman Coulter, Indianapolis, IN, USA). The plates were incubated at a 37C and 0% CO2 for 16 h. After 15.5 h incubation, 1uL of CellTiter-Fluor reagent (Promega) was added using a Bioraptr FRD to each plate for measuring cytotoxicity. The fluorescence intensity was quantified on a ViewLux plate reader (PerkinElmer, Shelton, CT) following 30 min incubation at 37C and 0% CO2.
# Potency is read from the fitted curve at half-maximal effect.
SMILES,Potency,"viability change, negative = cytotoxic"
CC/C=C\CCCCCO,inactive,–
CCCCC/C=C\C/C=C\CCCCCCCC(=O)O,inactive,–
C=C(C)C(=O)OCCCCCCCCCC,inactive,–
CC[N+](CC)(CC)CCOC(=O)C(C1CCCC1)C1CCCC1,inactive,–
CC(C)CCOC(=O)/C=C/c1ccccc1,inactive,–
Cc1cc(-n2nc3ccc(Cl)cc3n2)c(O)c(C(C)(C)C)c1,inactive,–
C[Si](Cl)(c1ccccc1)c1ccccc1,inactive,–
Cc1cc(C(C)(C)C)c(O)c(C)c1Cn1c(=O)n(Cc2c(C)cc(C(C)(C)C)c(O)c2C)c(=O)n(Cc2c(C)cc(C(C)(C)C)c(O)c2C)c1=O,inactive,–
CCCCCCCCCCCCOCCOCCOCCOCCOCCOCCOCCOCCOCCO,8.41 µM (active),–
c1ccsc1,inactive,–
CCCCNS(=O)(=O)c1ccc(C)cc1,inactive,–
C=CC(=O)OCCOC(=O)C=C,inactive,–
COc1cc(S(=O)(=O)O)c(C)cc1N=Nc1c(O)ccc2cc(S(=O)(=O)O)ccc12,24.3 µM (active),–
CCCC(=O)OCCc1ccccc1,inactive,–
CC[C@H](C)COC(=O)/C=C/c1ccc(N=Cc2ccc(OC)cc2)cc1,inactive,–
O=C(O)O,–,-5.91% [at 8.47 µM] (inactive)
CC(C)NC[C@@H](O)COc1ccc(CC(N)=O)cc1,inactive,–
CC1(C)CCC[C@]2(C)[C@H]3CC(=O)O[C@]3(C)CC[C@@H]12,inactive,–
Cc1cc(C(C)(C)C)cc(C)c1CC1=NCCN1,inactive,–
CC(N=C(NC#N)Nc1ccncc1)C(C)(C)C (stereo not given),inactive,–

SMILES,Potency,"viability change, negative = cytotoxic"
CC(CO)Oc1ccccc1 (stereo not given),inactive,–
COc1ccc(-c2coc3cc(O)ccc3c2=O)cc1,inactive,–
O=C(Nc1ccc2c(O)c(N=Nc3ccc(N=Nc4ccc(S(=O)(=O)O)cc4)cc3)c(S(=O)(=O)O)cc2c1)c1ccccc1,24.3 µM (active),–
CN1CCN(Cc2cc(-c3ccc4[nH]c(=O)oc4c3)co2)[C@@H](c2ccc(F)cc2)C1,inactive,–
O=C(O)[C@H](O)[C@@H](O)[C@H](O[C@@H]1O[C@H](CO)[C@H](O)[C@H](O)[C@H]1O)[C@H](O)CO,inactive,–
C=CCCC(=O)/C=C/C1C(C)=CCCC1(C)C (stereo not given),inactive,–
CC(C)OC(=O)C(O)(CC(=O)O)CC(=O)O,inactive,–
CNC(=O)c1ccccc1Sc1ccc2c(/C=C/c3ccccn3)n[nH]c2c1,inactive,–
C=Cc1cccc(C)c1,inactive,–
O=C(O)c1cc(-c2ccc(F)cc2F)ccc1O,inactive,–
CCCC1CCC(=O)CC1,inactive,–
Nc1ccc(C(=O)O)c(O)c1,inactive,–
NC(=O)c1cccc([N+](=O)[O-])c1,inactive,–
FC(F)(F)c1cccc(Cl)c1,inactive,–
CCN1C(=O)c2ccccc2C1Nc1ccc(OCCN2CCCCC2)cc1 (stereo not given),inactive,–
O=C1CCc2cc(OCCCCc3nnnn3C3CCCCC3)ccc2N1,inactive,–
c1ccc(SSc2ccccc2)cc1,inactive,–
CN(C)Cc1ccccc1O,inactive,–
CCCCOC(=O)CO,inactive,–
Cc1c2ccccc2c(C)c2c1ccc1ccccc12,61.1 µM (active),–
